An excerpt weighted towards active compounds, which were near 3.4% of everything screened.
TEAD-YAP inh – TEAD-YAP interaction inhibition, primary screen, TEAD-YAP interaction inhibitor project, luminescence, HEK-TIYL cells; TEAD-Gal4/YAP UAS-luciferase luminescence; inhibition, % at 9.12 µM; 640,000 tested, 1.4% active; in the data active = inhibition above about 32%;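 also: 0% = median of test compound wells and 100% = reference inhibitor wells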
GPR151 ag – activators of human GPR151, primary screen, cell-based, PathHunter beta-arrestin, luminescence; PathHunter beta-arrestin GPR151 cells; activation, % at 11.2 µM; 650,000 tested, 1% active; AID 1508602, 2020; in the data active = activation above about 4.9%;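 also: 0% = median of compound wells and 100% = cells with positive control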
FBW7 act – FBW7 E3 ligase activators, primary screen, biochemical, AlphaScreen, human; F-box/WD repeat-containing protein 7 (Homo sapiens), Q969H0; normalized activity (activation), % at 26.1 µM; AID 1259310, 2017; 650,000 tested, 0.13% active; AlphaScreen FBW7–phospho-cyclin E peptide binding, activator screen; in the data active = normalized activity above about 1.9%;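 also: purified mutant Fbw7 with reduced substrate affinity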
Target sequence (Q969H0 whole entry, looked up): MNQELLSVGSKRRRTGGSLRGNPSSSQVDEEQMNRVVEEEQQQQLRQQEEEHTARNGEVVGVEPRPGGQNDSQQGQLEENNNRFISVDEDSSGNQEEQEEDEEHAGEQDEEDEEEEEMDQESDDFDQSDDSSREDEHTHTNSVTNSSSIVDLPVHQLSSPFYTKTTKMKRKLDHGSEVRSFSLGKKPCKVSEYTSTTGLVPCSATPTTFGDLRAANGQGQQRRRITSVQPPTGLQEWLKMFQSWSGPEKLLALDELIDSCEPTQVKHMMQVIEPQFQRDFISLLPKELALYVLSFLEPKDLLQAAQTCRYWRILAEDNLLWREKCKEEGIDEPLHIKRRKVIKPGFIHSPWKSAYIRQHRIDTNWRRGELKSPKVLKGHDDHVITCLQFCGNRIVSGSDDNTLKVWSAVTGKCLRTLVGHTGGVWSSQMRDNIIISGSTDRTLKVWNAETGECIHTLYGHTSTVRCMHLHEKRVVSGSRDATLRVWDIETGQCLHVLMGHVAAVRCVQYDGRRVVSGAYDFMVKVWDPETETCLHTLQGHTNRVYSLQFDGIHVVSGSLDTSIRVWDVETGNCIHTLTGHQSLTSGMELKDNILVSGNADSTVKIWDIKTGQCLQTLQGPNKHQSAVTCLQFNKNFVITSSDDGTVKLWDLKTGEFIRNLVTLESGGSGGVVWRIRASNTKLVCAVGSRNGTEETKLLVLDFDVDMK
MITF primary – MITF inhibitors, primary screen, biochemical, AlphaScreen, human. AlphaScreen MITF homodimerization, bead proximity signal. Microphthalmia-associated transcription factor (Homo sapiens), O75030. inhibition, % at 2.6 µM. 650,000 tested, 0.91% active. AID 1259374, 2018; in the data active = inhibition above about 50%;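 also: 0% = vehicle wells with protein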
Numbers without * were called inactive.

SMILES	TEAD-YAP inh	GPR151 ag	FBW7 act	MITF primary
Cc1ccc(Nc2nc(NCc3ccccc3)c3ccccc3n2)cc1	36.1*	0.2	-0.1	4.5
COc1cc(CC(=O)N2CCC3(CC2)OCc2cccc(OC)c2O3)cc(OC)c1	4.3	-0.6	0.3	3.1
O=C(CSc1nnc2c3ccccc3n(CCc3ccccc3)c2n1)Nc1ccc(OC(F)(F)F)cc1	25.1	0.0	0.0	10.8
CCCS(=O)(=O)N1CCN(Cc2ccc(OC)c(Br)c2)CC1	5.9	1.1	0.0	10.8
CCOc1ccc(NC(=O)C(=O)N2CCCCC2)cc1	-34.9	0.3	-0.1	13.4
CCOC1(OCC)N=C(N)C2(C#N)C(c3ccc(OC)c(OC)c3)C12C#N (configuration not stated)	8.7	-0.5	0.1	24.8
CCOc1cc(C(=O)N2N=C(C)CC2(O)C(F)(F)F)cc(OCC)c1OCC (configuration not stated)	61.4*	1.3	0.0	-1.8
COc1ccc(-c2nnc(N)o2)cc1OC	2.8	-0.4	0.0	3.1
N=c1c2c(-c3ccccc3)c(-c3ccccc3)n(Cc3ccco3)c2ncn1CCO	68.4*	-1.6	-0.2	15.0
CNC(=O)c1ccccc1Nc1cc(Nc2ccc(N3CCOCC3)cc2)ncc1C(F)(F)F	75.1*	-0.2	-0.3	0.2
O=C(N=C1N=C2C=CC(Cl)=CN2Cc2ccccc21)c1ccco1	-43.4	-7.0	-0.2	6.4
Cc1cc(OCC(=O)Nc2ccccn2)ccc1Cl	63.5*	3.1	0.4	-4.2
CC(C)N(CCNC(=O)c1ccc2nc(Nc3ncccn3)sc2c1)C(C)C	-17.9	1.7	-0.1	-4.1
CCc1ccc(Oc2nc3ccccn3c(=O)c2/C=C(\C#N)C(=O)N2CCCCC2)cc1	-5.1	0.8	-0.1	-2.5
COc1ccc(OC)c(C2C(C#N)=C(N)OC3=C2C(=O)CC(c2ccccc2)C3)c1 (configuration not stated)	46.9*	0.2	0.0	5.5
Cc1ccc(NC(=S)N(Cc2ccccc2)Cc2cccs2)cc1Cl	35.9*	-0.2	0.0	-4.8
O=C(COc1ccc(Cl)cc1Cl)Nc1cccc(O)c1	71.5*	-0.7	0.1	15.0
CC(C(=O)Nc1ccc(Br)cc1F)n1ncn2cccc2c1=O (configuration not stated)	-3.7	2.3	0.1	-10.9
CCOC(=O)C1=C(O)/C(=C/c2ccc(N(CC)CC)cc2)SC1=Nc1ccc(C)cc1	1.4	-1.3	0.0	5.2
CCc1ccc(C(=O)/C=C/Nc2cccc(O)c2)cc1	96.4*	2.7	-0.1	-29.1
O=c1c2c(-c3ccccc3)csc2ncn1/N=C/c1ccc(O)c(O)c1O	10.9	-1.2	-0.3	61.8*
Cc1ccc2oc(-c3ccc(N4CCC(C)CC4)c([N+](=O)[O-])c3)nc2c1	93.1*	-1.8	0.3	14.4
Cc1cc(=O)[nH]c(SC(C)C)n1	-4.5	0.2	-0.1	-3.3
O=[N+]([O-])c1ccc(NC(c2ccccn2)c2ccc3cccnc3c2O)cc1 (configuration not stated)	86.8*	0.8	-1.1	18.4
CCOc1ccc(-n2c(CNC(=O)c3ccco3)nnc2SCC(=O)Nc2ccc(OC)cc2)cc1	3.2	-0.8	-0.1	-12.1
SMILES	TEAD-YAP inh	GPR151 ag	FBW7 act	MITF primary
CC(C)NC(=O)C(=O)N/N=C/c1ccc(OCc2ccc(Cl)cc2)cc1	-6.0	-0.7	-0.1	-4.2
CCCNc1ccnc2c(-c3ccc(O)cc3)cnn12	96.8*	-1.5	0.0	-16.2
COc1ccc(CCNC(=O)c2csc(Nc3ccc(N4CCOCC4)cc3)n2)cc1	71.4*	1.2	0.2	14.2
Nc1nc(N2CCOCC2)nc2c1ncn2Cc1ccc(C(F)(F)F)cc1	-2.9	-0.4	-0.2	0.3
CC1CCCN(c2cc(NCCO)c3c4c(onc24)-c2ccccc2C3=O)C1 (configuration not stated)	33.7*	-1.5	-0.5	25.7
CCOC(=O)C(=CNc1ccc2ocnc2c1)C(=O)OCC	-7.1	0.3	-0.1	2.7
O=C(N/N=C/c1ccc(O)cc1O)c1ccccc1O	52.1*	-0.5	-1.1	4.1
O=C(O)c1c(O)c2ccccc2[nH]c1=O	2.8	-1.4	0.5	8.6
CCOC(=O)/C(=C/c1ccc(Br)cc1)c1nnc(N)s1	39.9*	2.4	0.3	14.5
O=C(NCCOc1ccccc1)c1ccccc1O	-42.3	-0.6	0.1	10.1
O=C(CSc1nc2ccccc2[nH]1)Nc1cc(Cl)ccc1O	33.2*	-0.1	0.0	-8.3
Cn1c(=O)c2c(ncn2CCn2cnc3c2c(=O)n(C)c(=O)n3C)n(C)c1=O	0.5	-2.0	0.2	1.7
Cc1cc2c(Nc3ccc(C)c(Cl)c3)ncnc2s1	-4.8	0.6	0.0	5.9
CC(NC(=O)c1ccc(OC2CCN(C(=O)C3CC3)CC2)cc1)c1ccc(F)cc1 (configuration not stated)	-30.4	0.8	0.1	0.2
O=c1cc(CN2CCN(Cc3ccc4c(c3)OCO4)CC2)c2cc(O)c(O)cc2o1	-3.4	4.0	-0.8	90.5*
O=C(NCc1cccnc1)c1ccc(CNC(=O)c2cccc(Br)c2)cc1	-7.4	0.2	-0.3	-1.8
COc1cc(CNc2nccn3c(-c4cccc(O)c4)cnc23)cc(OC)c1OC	0.0	0.6	2.1*	-1.1
C/C(=N\N1CCOCC1)c1c(C(F)(F)F)[nH]n(-c2nc3ccccc3s2)c1=O	-1.5	-1.2	0.7	12.9
COC(=O)C1=C(C)NC(=O)NC1c1cc(Cl)c(OCC(=O)O)c(OC)c1 (configuration not stated)	-8.2	1.8	0.1	-29.8
Cc1cc(NC(=O)Cn2cnc3sc(C)cc3c2=O)no1	0.5	-0.6	-0.1	5.4
O=C(COc1ccccc1Br)Nc1ccc(Cl)c(C(F)(F)F)c1	3.9	0.8	0.0	0.6
CCN1CCN(CCCNC(=O)C2=C(C)C(=O)OC23CCCCC3)CC1	-3.0	1.0	-0.1	24.9
CC1CN2C(=O)Cc3c(S(=O)(=O)Nc4ccc(F)cc4)ccc(c32)S1 (configuration not stated)	23.4	0.0	0.0	10.1
N#Cc1cc(-c2ccnc(Nc3ccc(N4CCNCC4)cc3)n2)cc(N2CCOCC2)c1	31.9*	-0.2	-0.7	-3.3
Nc1nc(NCCN2CCOCC2)nc2c1ncn2-c1ccsc1	3.8	0.5	0.0	-0.8
O=C1CCCN1CCCNc1nc(Nc2ccncc2)nc2c1ncn2-c1ccccc1	55.3*	0.1	-0.1	-8.6
COc1cc(NC(=O)c2cc(Br)ccc2Cl)cc(OC)c1	-7.5	-1.2	0.6	-13.7
Cc1csc(NC(=O)C(Cc2c[nH]c3ccccc23)NC(=O)OC(C)(C)C)n1 (configuration not stated)	40.6*	-1.2	0.3	12.2
